# Test results taken from PubChem BioAssay AID493169 (National Center for Advancing Translational Sciences (NCATS), 2011).
# Results filed as inconclusive are left out. Active and inactive are the calls of the source. The call rests on the fitted dose curve; in most records, active means well fitted inhibition curve with a large enough effect; inconclusive means small, poorly fitted or top-dose-only effect; inactive means flat fitted curve, though single readings scatter.
# Test: CHOP2 Reporter Counterscreen Assay for Inhibitors of Ubiquitin-specific Protease USP2a;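 further: activated enterokinase alone at 50 pM in a cell-free format rather than USP2a or CHOP2; nearly all actives have a fitted effect of over 55% in size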
# Conditions: purified enterokinase, fluorogenic substrate, 485/531 nm; series mostly up to 38.3 µM; activity change, negative = inhibition: at the top concentration
# Source text: NIH Molecular Libraries Probe Centers Network [MLPCN] NIH Chemical Genomics Center [NCGC] MLPCN Grant: XO1-MH079852-01 PI Name: Nicholson, Ben. Progenra Inc, Malvern, PA NCGC Assay Overview: Homeostasis of cellular proteins is maintained through a combination of synthesis and degradation. The pathway that accounts for the majority of protein degradation is the ubiquitin-proteasomal pathway. Ubiquitin (Ub) is highly conserved in all cells and the generation of a multi-Ub chain typically targets proteins for degradation by the proteasome. However, ubiquitination is highly reversible and dynamic. Deubiquitination, the reverse process, is catalyzed through the action of enzymes referred to as isopeptidases or deubiquitinating enzymes (DUBs). This group of enzymes is collectively responsible for maintaining adequate pools of free ubiquitin and regulating the ubiquitination status of cellular proteins. The class of DUBs referred to as the ubiquitin-specific proteases (USP) family functions endoproteolytically to cleave Ub chains from a wide range of protein substrates. USP2a deubiquitinates fatty acid synthase (FASN) which has recently been identified as an emerging oncology target. To identify inhibitors of USP2a a cell-free assay was employed. This assay is a counterscreen against the reporter enzyme used to measure USP2a activity in the primary qHTS assay. The reporter enzyme is a protease (enterokinase, EK; EC 3.4.21.9), which is activated when a Ub sequence is cleaved by USP2a. The counterscreen assay is performed in the same buffer and conditions as the primary USP2a coupled assay but uses fully activated EK alone. The assay gives a fluorescent read-out at excitation/emission wavelengths of 485/531. The assay was provided by Progenra, Inc. and has been licensed for sale by LifeSensors, Inc.
# NCGC Assay Protocol: The assay buffer, prepared fresh at the day of the assay, contains 20mM Tris-HCl pH 8.0, 2mM CaCl2, 2mM beta-Mercaptoethanol, 0.05% CHAPS. 3uL of 100 pM EK (50 pM final) was dispensed into a medium-binding black solid Kalypsys 1,536 well plate using the Kalypsys dispenser. The assay plate was then pinned with 23nL compounds in DMSO with the Kalypsys pintool in columns 5-48 (0.3% final DMSO concentration). The negative control was buffer/DMSO only in column 3. The assay plate is incubated at RT for 30min. Subsequently, 3uL of reporter substrate (25nM final) were dispensed into the plate using the Kalypsys dispenser. Plates were read after 10 min at RT on a ViewLux (Perkin Elmer) plate reader using the following wavelengths: Ex 485nm /Em 531nm. Data were normalized to the AC100 inhibition (buffer alone). Concentration-response curves were fitted to the normalized data and the concentration-response curves were then classified based on curve quality (r2), response magnitude and degree of measured activity. The time zero reading was used to flag fluorescence artifacts.
# On the % scale 0 is the no-effect control and ±100 the full control effect; potency means the concentration at half of the fitted maximal effect.
Compound,"activity change, negative = inhibition",Potency
Clc1ccccc1-c1nnc2sc(-c3cccs3)nn12,-19.6% (inactive),–
CC1CCCCN1CCNC(=O)CC1Oc2ccccc2NC1=O (stereo not given),-1.06% (inactive),–
C/C(CC(=O)N1CCCC1)=N\NC(=O)c1cc2ccccc2cc1O,-3.58% (inactive),–
O=C(NCCCN1CCCC1=O)c1cccc(N2CCCC2=O)c1,2.06% (inactive),–
C#CCOCCOCCOCCNc1nc(N2CCN(C(=O)CCCCCCCCCCNC(=O)[C@@H](CCC(=O)O)n3cc(CCCCCN)nn3)CC2)nc(N2CCN(C(=O)CCCCCCCCCCNC(=O)[C@H]([C@@H](C)CC)n3cc(CCCCCN)nn3)CC2)n1,–,5.01 µM (active)
COC(=O)C1Sc2[nH]c(=O)sc2C(c2ccc(Cl)cc2)C1C(=O)OC (stereo not given),-1.17% (inactive),–
O=C(NN1C(=O)/C(=C/C=C/c2ccco2)SC1=S)c1ccncc1,–,2.51 µM (active)
COc1ccc(CCNC(=O)Cc2cc(=O)[nH]c(=O)[nH]2)cc1OC,-0.65% (inactive),–
CC(=O)c1cccc(NC(=O)C(C)OC(=O)c2cc(=O)[nH]c3ccccc23)c1 (stereo not given),–,1 µM (active)
C=CC[C@H](CC(=O)N[C@H](CO)Cc1ccccc1)C(=O)N[C@@H](COC(=O)[C@@H](CC=C)CC(=O)OC(C)(C)C)Cc1c[nH]c2ccccc12,0.391% (inactive),–
CCOC(=O)C1CCCN(C(=O)c2cc(-c3ccco3)nc3ccccc23)C1 (stereo not given),–,5.62 µM (active)
Cc1n[nH]c(C)c1S(=O)(=O)N1CCCC(C(=O)NC2CCCc3ccccc32)C1 (stereo not given),0.0618% (inactive),–
CCN(Cc1ccncc1)C(=O)c1cccs1,-5.8% (inactive),–
CCN=C1SC(C(=O)Nc2cccc(OCC)c2)CC(=O)N1CC (stereo not given),0.255% (inactive),–
C=CC[C@@H](CC(=O)N(CCO)Cc1ccccc1)C(=O)NCCOC(=O)[C@H](CC=C)CC(=O)OC(C)(C)C,4.41% (inactive),–
CC(=O)Nc1cc[n+](CC(=O)c2ccc(Cl)cc2)cc1,-1.03% (inactive),–
O=S(=O)(NC1CCSc2ccccc21)c1ccccc1 (stereo not given),-0.783% (inactive),–
Cc1cc(C)cc(OCC(=O)Nc2ccc(N3CCCC3)cc2)c1,–,10 µM (active)
O=C(CSc1ccc(Br)c2cccc(Cl)c12)Nc1ccc(S(=O)(=O)Nc2nccs2)cc1,–,11.2 µM (active)
COc1ccc(CC(=O)c2ccccc2C(=O)O)cc1,5.34% (inactive),–

Compound,"activity change, negative = inhibition",Potency
O=C(CCCN1C(=O)c2ccccc2C1=O)NC1=NCCS1,4.73% (inactive),–
CC(=O)Nc1ccc(NC(=O)C2CCCN(S(=O)(=O)c3ccc(Cl)cc3)C2)cc1 (stereo not given),1.55% (inactive),–
COc1ccc(-c2nnn(CC(=O)N3CCOCC3)n2)cc1,2.46% (inactive),–
CCOC(=O)N1CCN(S(=O)(=O)c2ccc(C)cc2)C1c1ccc(OC)cc1 (stereo not given),1.57% (inactive),–
CC(=O)c1ccc(NC(=O)CC(NCCC2=CCCCC2)C(=O)O)cc1 (stereo not given),2.06% (inactive),–
COCCN1Cc2cccc(C(=O)N3CCN(c4cc(C)ccc4C)CC3)c2C1=O,-2.08% (inactive),–
O=C(N/C(=C/c1cccnc1)C(=O)N1CCOCC1)c1ccco1,0.49% (inactive),–
O=C(O)CC(C(=O)O)N1C(=O)/C(=C/C=C/c2ccco2)SC1=S (stereo not given),–,3.55 µM (active)
COC(=O)[C@@]12CCCCN1[C@H](c1ccc(-c3ccc(Cl)c(Cl)c3)cc1)[C@H]1C(=O)N(C)C(=O)[C@H]12,-3.03% (inactive),–
COC(=O)CSc1nc2c(c(-c3ccco3)c1C#N)CCCC2,4.87% (inactive),–
Cn1c(C(=O)NCCN2CCOCC2)cc2c(=O)n(C)c3ccccc3c21,-0.0744% (inactive),–
Cc1cccc(N=C2NC(=O)/C(=C/C=C/c3ccco3)S2)c1,–,10 µM (active)
O=C(COC(=O)/C=C/c1ccc(Cl)cc1)NC1CC1,1.41% (inactive),–
COc1cccc(C(=O)NC(C)c2ccc(-c3ccccc3)cc2)c1OC (stereo not given),-5.34% (inactive),–
COc1ccc(NC(=O)CSc2nc(O)cc(=O)n2-c2ccc(OC)cc2)cc1,-6.78% (inactive),–
CC1CCN(CC(O)COc2cccc(F)c2)CC1 (stereo not given),-2% (inactive),–
CCOC(=O)Nc1nnc(CCc2ccccc2)s1,-3.27% (inactive),–
Cc1cccn2c(=O)c3cc(C(=O)NCCN4CCOCC4)c(=N)n(CCN4CCOCC4)c3nc12,-17.7% (inactive),–
Cc1ccc(N(CC(=O)Nc2ccc(S(=O)(=O)N3CCOCC3)cc2)S(C)(=O)=O)cc1C,2.83% (inactive),–
CC(NC(=O)COc1ccccc1-c1ccccc1)c1ccccc1 (stereo not given),-0.69% (inactive),–
